How the values were obtained:
ETS1 [1] = target: T1, ETS1 (UniProt P14921); assay: ETS1 binding intensity (PBM fluorescence), ETS1 alone (arbitrary fluorescence units); higher = stronger binding; conditions: ETS1 concentration 1 nM; RUNX1 concentration 0 nM
T1 sequence: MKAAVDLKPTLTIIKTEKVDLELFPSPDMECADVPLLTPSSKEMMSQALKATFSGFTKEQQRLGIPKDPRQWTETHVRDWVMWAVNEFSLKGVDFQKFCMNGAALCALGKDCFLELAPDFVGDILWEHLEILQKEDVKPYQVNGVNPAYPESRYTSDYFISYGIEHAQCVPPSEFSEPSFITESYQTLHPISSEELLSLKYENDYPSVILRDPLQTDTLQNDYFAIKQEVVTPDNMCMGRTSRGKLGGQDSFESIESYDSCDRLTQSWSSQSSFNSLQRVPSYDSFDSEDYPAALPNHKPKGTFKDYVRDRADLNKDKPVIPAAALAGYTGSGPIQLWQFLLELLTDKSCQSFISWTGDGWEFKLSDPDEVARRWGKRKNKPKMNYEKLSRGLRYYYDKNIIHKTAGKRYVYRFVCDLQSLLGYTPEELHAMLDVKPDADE

RUNX1 [2] = target: RUNX1 (UniProt Q01196); assay: RUNX1 binding intensity (PBM fluorescence), RUNX1 alone (arbitrary fluorescence units); higher = stronger binding; conditions: RUNX1 concentration 2 nM; ETS1 concentration 0 nM
Protocol: (§1)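 Cooperative gcPBM on 36-bp genomic probes with neighbouring ETS1 and RUNX1 sites. Recombinant human RUNX1 (2 nM) was incubated alone or with ETS1 (25 nM) and detected with anti-RUNX1 antibody plus Alexa488 secondary. Values are medians over 4 replicate spots; the RUNX1+ETS1 data were normalised to the RUNX1-only data. The probes sit in constant array flanks that are not printed.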

ETS1 [3] = target: T1, ETS1; assay: ETS1 binding intensity (PBM fluorescence) in presence of RUNX1, normalised to ETS1-only experiment (arbitrary fluorescence units); higher = stronger binding; conditions: ETS1 concentration 1 nM; RUNX1 concentration 25 nM
RUNX1 [4] = target: RUNX1 (UniProt Q01196); assay: RUNX1 binding intensity (PBM fluorescence) in presence of ETS1, normalised to RUNX1-only experiment (arbitrary fluorescence units); higher = stronger binding; conditions: RUNX1 concentration 2 nM; ETS1 concentration 25 nM
Protocol: as §1
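For RUNX1 binding intensity (PBM fluorescence) in presence of ETS1, normalised to RUNX1-only experiment in this document: Full-length recombinant human ETS1 or RUNX1 bound to double-stranded 36-bp genomic probes on microarrays, detected by protein-specific primary antibody and Alexa488 secondary, spot fluorescence as median of four replicate spots.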
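For RUNX1 binding intensity (PBM fluorescence), RUNX1 alone in this document: Full-length recombinant human RUNX1 bound to double-stranded 36-bp genomic probes on a high-density microarray, scored as Alexa488 fluorescence per spot via anti-RUNX1 antibody, median of four replicate spots.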

RUNX1, sequence (Q01196 whole entry): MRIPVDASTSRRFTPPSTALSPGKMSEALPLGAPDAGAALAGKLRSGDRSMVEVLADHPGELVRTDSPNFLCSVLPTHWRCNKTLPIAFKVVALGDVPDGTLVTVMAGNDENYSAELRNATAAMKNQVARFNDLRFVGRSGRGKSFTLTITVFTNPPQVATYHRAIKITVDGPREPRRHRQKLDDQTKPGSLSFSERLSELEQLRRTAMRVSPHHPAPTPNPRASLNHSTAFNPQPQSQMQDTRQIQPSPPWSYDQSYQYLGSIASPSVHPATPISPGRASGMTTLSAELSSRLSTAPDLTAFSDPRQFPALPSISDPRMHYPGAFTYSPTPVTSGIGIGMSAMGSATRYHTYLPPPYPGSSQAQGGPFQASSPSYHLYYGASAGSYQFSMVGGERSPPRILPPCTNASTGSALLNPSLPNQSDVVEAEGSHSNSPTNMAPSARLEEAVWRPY

| Sequence | ETS1 binding intensity (ETS1 [1]) | RUNX1 binding intensity (RUNX1 [2]) | ETS1 binding intensity (ETS1 [3]) | RUNX1 binding intensity (RUNX1 [4]) |
| --- | --- | --- | --- | --- |
| GGCTTCCGCCTGCCGAGCGGCCCCGGACCGCAGGCC | 343 | 830 | 768 | 1980 |
| CACCGCCGGAGTCCCGGATGTGGTTGCTAGGGCAGC | 5070 | 767 | 14900 | 3280 |
| AGAAAAGGAAATGGTGGGCTGCACACCACAGCTCAC | 477 | 728 | 461 | 1130 |
| TGAGAAAGCTATTTCCGCCCACAAAGAGGCAAGTCT | 1420 | 763 | 1370 | 1570 |
| TCCCCCACTTCCTGGCAGCAGCAGTGTGGTGAGGAG | 845 | 879 | 996 | 2160 |
| ATCTTCCGTAGCAGTCAGGTGTTTTGTGGTTTGCAG | 460 | 1490 | 1300 | 2670 |
| CTGCCTGGCACAGGATGTGGTCATTTGTGCTGAGGA | 5880 | 730 | 17900 | 4420 |
| CTTCAAAGTCAGGAAACCGTTAAACCACACTGCATC | 716 | 1100 | 1910 | 1360 |
| CCCAACCATTTCCGCCACACCTCCAACCCACTGCCG | 647 | 2030 | 542 | 4660 |
| TACCTACAGGAAATGAGACACACCGCAGGCCGATCC | 2130 | 868 | 7670 | 1770 |
| GCCAGCGGGGCTTCCGGCCCCGCAGGCAGAAGTCGA | 1460 | 646 | 1290 | 1260 |
| TGTAAGTCACTTCCTGTCGTGGTCAGGTCTCCTCTC | 8260 | 873 | 7730 | 2370 |
| CCCTACTCAGGAGGATGTGGTTGGAGAACCCGCTGA | 815 | 755 | 2260 | 1300 |
| ACAGGCTGTCTGCTTCCGTCAGCGGTTATTCCCTTG | 523 | 882 | 602 | 1340 |
| GCTCATTTATGCATCCTGTGGTCTGTGTGTGTTTCG | 569 | 984 | 831 | 1390 |
| TGCCTCACCTCACATCCGTTTGTGGCTGCCGAGTGC | 1090 | 950 | 1310 | 1880 |
| CCCTGACTTTTACGGAAATAGCGGTCCAAAAGCGCC | 986 | 880 | 1080 | 1160 |
| TTCATCTCTCACTTCCTGTGGTGACGGCTGACGGGG | 4120 | 1030 | 4690 | 1660 |
| CACCCTCAACTTCCTGACCCATAAACCACAAGCTAT | 468 | 6110 | 1810 | 13100 |
| TGGCGGGAGAACTTCCCCCTGTGCGGTCGCGACGTG | 444 | 738 | 533 | 943 |

| Sequence | ETS1 binding intensity (ETS1 [1]) | RUNX1 binding intensity (RUNX1 [2]) | ETS1 binding intensity (ETS1 [3]) | RUNX1 binding intensity (RUNX1 [4]) |
| --- | --- | --- | --- | --- |
| GAGGTGCCGGAAGCCAGTAGGTGGTTTTGGGTGCTA | 1530 | 695 | 2120 | 1180 |
| ACGTCTGTTTCCTGTGATTGAAACCGCAAGAAGAAG | 783 | 4510 | 2250 | 18500 |
| GCACGCCATCGAGGAAGTGGGTTTACTGTGTATTTC | 916 | 723 | 1110 | 934 |
| GACCCGGCCCGCCCCTTCCGGCCGCAGCGCGGGGCA | 704 | 952 | 817 | 1490 |
| AGGAGTGTCACTTCCTCTTTCCTCACCACAGCCTCC | 1100 | 1040 | 1440 | 1890 |
| CCTGGGGGGCCGGAAGCCCCGCTGCGGCCCCAGCCC | 3060 | 737 | 2480 | 1130 |
| AAAGCAAACAGGAAGTGCTGTGGTAACAAGGCCCCA | 6830 | 728 | 14500 | 1820 |
| GCAGAAGAGGAAATGGTTTGCCTGTGCGGTGGGGGA | 1370 | 821 | 3280 | 999 |
| AGCTGAAGGGCAGGATGTGGTTTCAGCATTCGGTGA | 3090 | 791 | 16400 | 5290 |
| CTGCCGGAAGCTGCCCCTCCACCATTTTGTGGCCCG | 1770 | 818 | 1850 | 1280 |
| TGTTGTAGGGGAAGTGGTGTGTGGTATTCCTGGGGA | 797 | 811 | 1690 | 1070 |
| AGTTTCTTCTTTCCGGTGGGTTTGTGGTCTTGCTGA | 1160 | 1390 | 2990 | 2770 |
| GCTCCGCTTCCGGGAGGCGGGGCTTCTGCGGGTTCC | 698 | 737 | 2520 | 1710 |
| GGTCCCCCCGGTTCCGGCGCGGTTGAGGCCTTCGGT | 683 | 758 | 676 | 1170 |
| GCGCGGGCAACTTCCGGTGTGGGTGACGAGTGGTGG | 10900 | 778 | 12700 | 2700 |
| CATAGGAAGTGCTCAGCTCTCCTCCACCGCAAGTTT | 452 | 806 | 2190 | 879 |
| GTTGGGGTGCGTGTAGGATGTGGTCTGGGATGATTA | 599 | 1050 | 2610 | 867 |
| GGCTGCGACTTCCGGACTGCTCCTGGCCGCAGGGGG | 2070 | 813 | 2500 | 1370 |
| GGGGGCGGAAGTTTCGGTGCATTGTGGGTTCTCCTG | 1260 | 920 | 1980 | 1140 |
| CTTATCTTCTTCCTGTGAGCTGTGTGTGGGTGGCTC | 489 | 942 | 397 | 1580 |

— the supplement of paper PMC10681739
